Data as given in PubChem BioAssay.
Calls of active or inactive are those of the source. Unless noted, how the calls were made is not given here.

Legend:
[1] = compounds binding Alexa647 anti-His antibody – biochemical, small-molecule microarray, 635 nm fluorescence, artefact control for SMM control protein annotation, primary screen (AID 1128); details: higher = more signal;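 further: score merges feature fluorescence with signal-to-noise for each printed compound spot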
[2] = test system: Human papillomavirus type 1a E7 protein (residues 1-88); assay: HPV1a E7 small-molecule binders, primary screen, biochemical, small-molecule microarray, residues 1-88, 635 nm (AID 1129); details: small-molecule microarray binding, fluorescence 635 nm; higher = more signal
[3] = molecular target: Focal adhesion kinase 1 (Homo sapiens) (UniProt Q05397); assay: PTK2 protein binding on printed compound slides – biochemical, small-molecule microarray, 635/667 nm fluorescence, BSA, DTT, primary screen (AID 1130); details: 635 nm fluorescence, higher = more signal;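 further: composite of spot emission at 667 nm and signal to noise over triplicate slides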
[4] = test system: Fibrinogen (Alexa647-labelled); assay: Alexa647-fibrinogen binding to printed small molecules – biochemical, small-molecule microarray, 635/667 nm fluorescence, artefact control for SMM control-protein annotation, profiling panel (AID 1131); details: fibrinogen-A647 binding fluorescence, higher = more signal;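 further: z-score merges 667 nm fluorescence with per-spot signal-to-noise over triplicate slides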
[5] = molecular target: Follistatin (Homo sapiens) (UniProt P19883); assay: FST protein binding to printed compounds – biochemical, small-molecule microarray, 635/667 nm fluorescence, primary screen (AID 1132); details: 635 nm fluorescence, higher = more signal
[6] = molecular target: Fibroblast growth factor 2 (Homo sapiens) (UniProt P09038); assay: basic fibroblast growth factor binding to printed compounds – biochemical, small-molecule microarray, 635/667 nm fluorescence, primary screen (AID 1133); details: FGF2, fluorescence 635/667, higher = more signal
[7] = JC-1 mitochondrial potential readout, lung cancer cells – cell-based, A549, JC-1 fluorescence, basal, 24 h, 100 nL, profiling panel (AID 1138); details: higher = more signal;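 further: A549 lung adenocarcinoma cells under basal conditions with no added stimulus; test concentration not given here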
Lefty1 = Lefty1 protein binding to printed compounds – biochemical, small-molecule microarray, 635/667 nm fluorescence, primary screen (AID 1139); details: fluorescence 635/667, higher = more signal
[8] = test system: wheat germ agglutinin (Triticum aestivum), Alexa647-labelled; assay: Alexa647-WGA lectin binding to printed small molecules – biochemical, small-molecule microarray, 635/667 nm fluorescence, artefact control for SMM control-protein annotation, profiling panel (AID 1140); details: WGA-A647 binding, 635 nm fluorescence, higher = more signal;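 further: score merges 667 nm feature emission with signal to noise over triplicate slides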
[9] = molecular target: Luciferin 4-monooxygenase (Photinus pyralis) (UniProt P08659); assay: inhibition of purified Photinus pyralis luciferase – biochemical, luminescence, purified enzyme, 2006 set, primary screen (AID 1141); details: purified firefly luciferase, SteadyGlo luminescence, 30 min; higher = more signal, called active from +8 up or from −8 down;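 further: cell-free assay with purified firefly luciferase at 100 ng per well in PBS; test concentration not given here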
[10] = test system: Wnt5a (protein binding on small-molecule microarray); assay: small molecules binding Wnt5a protein – biophysical, small-molecule microarray, 635/667 nm fluorescence, primary screen (AID 1142); details: 635 nm fluorescence, higher = more signal;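 further: fluorescence read at 667 nm with signal to noise per printed feature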
[11] = ATP-based viability of Huh7 replicon cells – cell-based, CellTiter-Glo luminescence, basal, 48 h, cytotoxicity control for HCV replication inhibitor project, primary screen (AID 1143); details: higher = more signal, called active from +8 up or from −8 down;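 further: Huh7 hepatoma cells carrying a hepatitis C replication reporter with no stimulus; test concentration not given here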
[12] = Pseudomonas biofilm growth suppression – PAO1 strain, BacTiter-Glo luminescence, LB-PBS, primary screen (AID 1144); details: P. aeruginosa PAO1 biofilm, 12 h, higher = more signal
[13] = basal CRE-LacZ reporter activity in PC12 – cell-based, unstimulated, primary screen (AID 1145); details: no forskolin, luminescence, 4.5 h, higher = more signal, called active from +8 up or from −8 down
[14] = forskolin-driven CRE-LacZ activity in PC12 – cell-based, CRE-LacZ reporter, forskolin-stimulated, primary screen (AID 1146); details: luminescence, 4.5 h, higher = more signal, called active from +8 up or from −8 down;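 further: PC12 cells with 6xCRE LacZ reporter stimulated by forskolin 10 µM; beta-galactosidase reporter signal reflecting CREB driven transcription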
[15] = molecular target: Streptavidin (Streptomyces avidinii) (UniProt P22629); assay: compounds binding control protein streptavidin – biophysical, small-molecule microarray, 635/667 nm fluorescence, artefact control for SMM compound annotation, primary screen (AID 1147); details: higher = more signal;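 further: signal reflects streptavidin binding to arrayed compounds as a control protein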
[16] = probe aInhba binding on compound microarray – biochemical, small-molecule microarray, 635/667 nm fluorescence, primary screen (AID 1148); details: higher = more signal;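 further: score merges 667nm spot fluorescence with signal-to-noise for antibody binding to printed compounds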
Torsin-1A (Homo sapiens) [17] = molecular target: Torsin-1A (Homo sapiens) (UniProt O14656); assay: TOR1A wild-type binding on microarray – cell lysate, small-molecule microarray, lysate, 635/667 nm, primary screen (AID 1149); details: COS7 hTOR1A-WT lysate, 635 nm fluorescence, higher = more signal
Torsin-1A (Homo sapiens) [18] = molecular target: Torsin-1A (Homo sapiens) (UniProt O14656); assay: torsin A mutant lysate binding on microarrays – cell lysate, small-molecule microarray, COS7 lysate, 635/667 nm fluorescence, primary screen (AID 1150); details: COS7 hTOR1A mutant lysate, 635 nm fluorescence, higher = more signal;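 further: score pools 667 nm emission and signal to noise measuring lysate protein binding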
[19] = test system: Sonic hedgehog protein (Shh); assay: Sonic hedgehog microarray binding compounds – biochemical, small-molecule microarray, 635/667 nm fluorescence, primary screen (AID 1151); details: 635 nm fluorescence, higher = more signal;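 further: Shh protein binding to compounds spotted on small-molecule microarray slides; score combines spot fluorescence intensity with signal-to-noise across triplicate slides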

Torsin-1A (Homo sapiens), sequence (O14656 whole entry, looked up): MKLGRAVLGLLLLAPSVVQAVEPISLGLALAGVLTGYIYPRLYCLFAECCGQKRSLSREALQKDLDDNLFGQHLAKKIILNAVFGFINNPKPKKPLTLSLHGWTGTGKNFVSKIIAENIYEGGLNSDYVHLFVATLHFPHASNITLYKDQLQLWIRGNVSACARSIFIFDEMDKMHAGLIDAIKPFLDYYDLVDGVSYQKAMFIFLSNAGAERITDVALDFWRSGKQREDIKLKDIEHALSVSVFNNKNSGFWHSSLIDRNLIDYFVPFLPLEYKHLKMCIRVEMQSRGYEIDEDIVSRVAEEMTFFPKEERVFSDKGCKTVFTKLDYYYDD
Streptavidin (Streptomyces avidinii), sequence (P22629 whole entry, looked up): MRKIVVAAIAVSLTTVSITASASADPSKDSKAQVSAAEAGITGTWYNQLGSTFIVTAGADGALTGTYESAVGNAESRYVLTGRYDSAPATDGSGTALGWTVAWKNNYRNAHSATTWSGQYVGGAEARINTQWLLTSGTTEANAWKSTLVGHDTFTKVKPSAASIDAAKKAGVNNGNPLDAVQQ
Follistatin (Homo sapiens), sequence (P19883 whole entry, looked up): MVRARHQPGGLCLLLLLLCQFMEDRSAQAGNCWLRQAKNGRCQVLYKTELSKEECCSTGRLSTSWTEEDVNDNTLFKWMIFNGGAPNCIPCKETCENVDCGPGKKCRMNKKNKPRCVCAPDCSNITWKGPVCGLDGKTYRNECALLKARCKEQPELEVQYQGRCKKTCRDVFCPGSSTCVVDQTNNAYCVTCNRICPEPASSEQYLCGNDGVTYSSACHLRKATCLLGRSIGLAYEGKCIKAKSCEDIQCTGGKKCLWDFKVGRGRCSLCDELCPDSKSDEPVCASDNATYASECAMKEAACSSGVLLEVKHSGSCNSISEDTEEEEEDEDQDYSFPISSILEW
Fibroblast growth factor 2 (Homo sapiens), sequence (P09038 whole entry, looked up): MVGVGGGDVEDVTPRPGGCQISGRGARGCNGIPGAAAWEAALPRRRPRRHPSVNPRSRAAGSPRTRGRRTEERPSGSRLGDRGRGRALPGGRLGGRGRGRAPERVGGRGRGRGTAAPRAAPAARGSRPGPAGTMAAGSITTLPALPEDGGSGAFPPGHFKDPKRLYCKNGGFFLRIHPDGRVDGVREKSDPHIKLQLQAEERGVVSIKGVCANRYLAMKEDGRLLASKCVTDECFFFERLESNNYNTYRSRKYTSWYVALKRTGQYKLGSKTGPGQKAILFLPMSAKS
Focal adhesion kinase 1 (Homo sapiens), sequence (Q05397 whole entry, looked up): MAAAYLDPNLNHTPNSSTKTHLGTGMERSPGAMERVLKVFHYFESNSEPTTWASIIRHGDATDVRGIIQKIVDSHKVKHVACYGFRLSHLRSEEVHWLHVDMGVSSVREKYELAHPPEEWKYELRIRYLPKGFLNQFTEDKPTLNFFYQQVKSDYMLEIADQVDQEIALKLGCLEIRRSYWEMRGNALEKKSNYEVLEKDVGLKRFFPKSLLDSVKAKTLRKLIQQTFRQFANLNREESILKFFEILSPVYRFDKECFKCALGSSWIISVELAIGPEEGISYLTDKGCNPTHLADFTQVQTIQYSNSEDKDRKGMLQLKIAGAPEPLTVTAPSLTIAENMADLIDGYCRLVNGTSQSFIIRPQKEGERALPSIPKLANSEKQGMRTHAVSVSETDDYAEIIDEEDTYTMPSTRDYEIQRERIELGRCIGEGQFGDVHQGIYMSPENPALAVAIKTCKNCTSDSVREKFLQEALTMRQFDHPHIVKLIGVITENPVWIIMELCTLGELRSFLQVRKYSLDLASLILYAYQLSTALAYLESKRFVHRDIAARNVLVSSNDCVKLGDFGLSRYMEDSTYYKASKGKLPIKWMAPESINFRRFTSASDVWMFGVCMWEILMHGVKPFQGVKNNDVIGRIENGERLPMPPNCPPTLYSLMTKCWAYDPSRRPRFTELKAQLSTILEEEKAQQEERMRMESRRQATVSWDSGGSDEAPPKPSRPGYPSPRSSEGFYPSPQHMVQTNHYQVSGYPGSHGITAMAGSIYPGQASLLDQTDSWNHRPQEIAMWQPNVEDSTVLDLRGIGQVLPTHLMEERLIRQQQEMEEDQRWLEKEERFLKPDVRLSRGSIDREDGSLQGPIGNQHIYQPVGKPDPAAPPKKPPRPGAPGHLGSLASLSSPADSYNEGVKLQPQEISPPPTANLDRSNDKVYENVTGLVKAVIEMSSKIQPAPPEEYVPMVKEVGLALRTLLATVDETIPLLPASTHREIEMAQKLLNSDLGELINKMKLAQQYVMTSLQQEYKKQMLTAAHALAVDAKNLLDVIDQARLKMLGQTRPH
Luciferin 4-monooxygenase (Photinus pyralis), sequence (P08659 whole entry, looked up): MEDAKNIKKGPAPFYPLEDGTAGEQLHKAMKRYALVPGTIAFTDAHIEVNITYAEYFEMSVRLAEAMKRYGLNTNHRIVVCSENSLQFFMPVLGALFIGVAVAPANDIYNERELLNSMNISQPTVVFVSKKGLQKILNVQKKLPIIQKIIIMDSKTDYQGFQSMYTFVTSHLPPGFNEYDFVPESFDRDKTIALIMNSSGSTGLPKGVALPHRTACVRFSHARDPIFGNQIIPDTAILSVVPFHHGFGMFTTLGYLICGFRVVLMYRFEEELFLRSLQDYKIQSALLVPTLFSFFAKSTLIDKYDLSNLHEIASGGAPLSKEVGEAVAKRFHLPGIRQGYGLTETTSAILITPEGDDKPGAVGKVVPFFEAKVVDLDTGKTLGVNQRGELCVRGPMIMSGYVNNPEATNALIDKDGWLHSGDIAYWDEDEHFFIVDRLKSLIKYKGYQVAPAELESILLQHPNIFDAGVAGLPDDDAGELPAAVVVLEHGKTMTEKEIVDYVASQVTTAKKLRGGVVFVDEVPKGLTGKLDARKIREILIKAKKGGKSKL

SMILES | composite z-score [1] | composite z-score [2] | composite z-score [3] | composite z-score [4] | composite z-score [5] | composite z-score [6] | z-score [7] | composite z-score (Lefty1) | composite z-score [8] | z-score [9] | composite z-score [10] | z-score [11] | z-score [12] | z-score [13] | z-score [14] | composite z-score [15] | composite z-score [16] | composite z-score (Torsin-1A (Homo sapiens) [17]) | composite z-score (Torsin-1A (Homo sapiens) [18]) | composite z-score [19]
CO[C@@H]1COC(=O)CC=C[C@@H](C)[C@@H]2C=C[C@H](O)[C@@H](COC(=O)CCC[C@H]1C)O2 | 1.59 | -0.442 | -0.382 | -0.478 | 1.06 | 1.3 | -0.992 | 1.08 | -0.0297 | 0.732 (inactive) | 0.0796 | -0.493 (inactive) | 0.0169 (inactive) | -2.36 (inactive) | -1.91 (inactive) | 1.35 | -0.118 | 0.858 | 1.6 | 1.55
CCOC(=O)CCN1C(=O)[C@H]2[C@H]3[C@H](O)[C@H](O)CC(=NOC[C@@H](O)COCc4ccco4)[C@H]3CC[C@H]2C1=O | 0.659 | 0.785 | 0.857 | 0.894 | 0.938 | 0.229 | -1.06 | 0.863 | 0.288 | 0.586 (inactive) | -0.0068 | -4.31 (inactive) | -0.284 (inactive) | 1.41 (inactive) | 0.749 (inactive) | 0.0794 | -0.0627 | 0.291 | 0.18 | 0.856
C#CCCCON=C1C[C@@H](O)[C@@H](O)[C@@H]2[C@@H]3C(=O)N(c4cccc(Oc5ccccc5)c4)C(=O)[C@@H]3CC[C@@H]12 | -0.0428 | 1 | 0.181 | 0.945 | 0.304 | 0.224 | -0.786 | 0.481 | 0.632 | 1.02 (inactive) | 0.0741 | 0.317 (inactive) | 0.000705 (inactive) | 2.16 (inactive) | 0.427 (inactive) | 0.766 | -0.128 | -0.0313 | 0.112 | 0.277
CC(C)C[C@@H]1NC(=O)[C@H]2C[C@@H](C(=O)NCCCCCCN(C)C)[C@@H](c3cccc(OCCO)c3)N2C1=O | 2.19 | 1.01 | 0.204 | 0.0478 | 1.3 | 1.6 | -0.0993 | 1.65 | 0.591 | -0.156 (inactive) | 0.726 | 0.069 (inactive) | -0.402 (inactive) | 0.0124 (inactive) | -0.995 (inactive) | -0.305 | -0.0317 | 1.22 | 1.32 | 2.13
CC(CCC(=O)OC[C@H]1O[C@H](C#Cc2ccccc2)C=C[C@@H]1Oc1ccc(C)cc1)=NOC[C@@H](O)COCc1ccco1 | -1.01 | -0.569 | -1.1 | -2.18 | -2.24 | -3.21 | -0.718 | -2.17 | -0.452 | -0.889 (inactive) | -1.52 | -0.204 (inactive) | -0.128 (inactive) | 3.74 (inactive) | 1.9 (inactive) | -1.78 | -0.446 | -6.37 | -5.2 | -2.43
CC(C)=C1C(=O)C(c2ccccc2)=C2CN3C(=O)N(CCc4ccccc4)C(=O)[C@]3(Cc3ccc(F)cc3)[C@H]21 | 1.59 | -0.205 | -0.0639 | -1.43 | -0.968 | -0.412 | 1.27 | -1.2 | 0.338 | 0.98 (inactive) | -0.506 | -0.934 (inactive) | -0.00959 (inactive) | 0.576 (inactive) | 1.73 (inactive) | 0.0452 | 0.205 | -2.38 | -1.7 | -1.74
CC(C)=NOCc1ccc(-c2cc(-c3ccccc3)no2)cc1 | 0.0906 | 0.272 | 0.0171 | 0.108 | 0.0806 | 0.437 | -0.405 | 0.003 | -0.477 | 0.534 (inactive) | 0.102 | 0.517 (inactive) | 1.5 (inactive) | -0.797 (inactive) | 0.275 (inactive) | 0.06 | -0.23 | 0.299 | -0.223 | 0.253
CC(C)=CCCC(C)=CCON=C1[C@H]2CCn3c(=O)n(Cc4cc5c(cc4Cl)OCO5)c(=O)n3[C@H]2[C@H](O)[C@@H]2O[C@H]12 | 0.321 | 0.349 | 0.138 | 0.544 | 0.908 | 0.367 | -0.939 | 0.889 | -0.0863 | 0.196 (inactive) | 0.0888 | 0.148 (inactive) | 0.138 (inactive) | 0.336 (inactive) | 0.392 (inactive) | 0.813 | -0.128 | 1.62 | 0.718 | 0.563
CO[C@@H]1COC(=O)CCC[C@@H](C)[C@H](OC)COC(=O)CCC[C@H]1C | 0.463 | 0.077 | -0.217 | -0.0557 | 0.513 | 0.685 | -0.598 | 0.958 | -0.261 | 1.17 (inactive) | -0.0665 | -0.459 (inactive) | -0.276 (inactive) | -0.152 (inactive) | 0.273 (inactive) | 0.0601 | -0.0405 | 0.978 | 0.662 | 0.533
